Test results taken from PubChem BioAssay (NCI).
The panel holds about 79,000 compounds, 15% with a hit somewhere; the sample as a whole holds those more often. Active and inactive are the calls of the source. No stated cut-off is given here; in the data, active means growth inhibition above about 70%; inactive means the rest.

What was measured:
[1] = NCI Yeast Anticancer Drug Screen. Data for the rad50 strain (AID 155);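 further: 0% = growth of vehicle-only cultures of the same strain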; settings: S. cerevisiae rad50 strain growth inhibition, stronger effect = higher value
In short: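 DNA repair mutant yeast, compound exposure, growth read-out; inhibition is taken relative to vehicle.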

[2] = NCI Yeast Anticancer Drug Screen. Data for the mec2-1 strain (AID 157); settings: S. cerevisiae mec2-1 strain, stronger effect = higher value
In short: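 Cells of the genetically defined mec2-1 yeast strain are incubated with test compound. Inhibition of growth is calculated against vehicle-treated controls.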

[3] = NCI Yeast Anticancer Drug Screen. Data for the sgs1 mgt1 strain (AID 161);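 further: 0% = growth of cultures given vehicle only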; settings: S. cerevisiae sgs1 mgt1 strain, stronger effect = higher value
In short: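 Genetically altered yeast, compound exposure, growth inhibition relative to vehicle.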

[4] = NCI Yeast Anticancer Drug Screen. Data for the cln2 rad14 strain (AID 165);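 further: 0% = growth equal to vehicle treated cultures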; settings: S. cerevisiae cln2 rad14 strain, stronger effect = higher value
In short: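 The screen exposed genetically defined yeast (cln2 rad14) to test compounds and scored growth inhibition relative to vehicle-treated controls.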

[5] = NCI Yeast Anticancer Drug Screen. Data for the bub3 strain (AID 167); settings: S. cerevisiae bub3 mutant strain, stronger effect = higher value
In short: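 In this screen, a yeast mutant lacking normal mitotic checkpoint function is challenged with compound. Relative growth versus vehicle gives the inhibition value.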

[6] = NCI Yeast Anticancer Drug Screen. Data for the mlh1 rad18 strain (AID 175); settings: S. cerevisiae mlh1 rad18 strain growth inhibition, stronger effect = higher value
In short: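 Compound-treated yeast growth, normalised to vehicle controls. Strain bears defined DNA repair mutations.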

[7] = at 5.0 µM (retest, dose inferred, filed as 0.5)
[8] = at 50.0 µM (retest, dose inferred, filed as 5.0)

Measured: growth inhibition

N#CC1(C#N)C2C=CC(c3coc4cccc2c34)C1(C#N)C#N (centres undefined)
inactive: [1]; [7] 29% | [1]; [8] 37% | [1]; at 50.0 µM 35.6% | [2]; [7] 17% | [2]; [8] 27% | [2]; at 50.0 µM 35.9% | [3]; [7] 32% | [3]; [8] 37% | [4]; [7] 19% | [4]; [8] 27% | [4]; at 50.0 µM 19.2% | [5]; [7] 22% | [5]; [8] 47% | [5]; at 50.0 µM 58.2% | [6]; [7] 26% | [6]; [8] 47% | [6]; at 50.0 µM 57.9%
active: [3]; at 50.0 µM 75%

Cc1cc(N/N=C/c2ccc([N+](=O)[O-])o2)c2cc3c(cc2n1)OCO3
inactive: [1]; [7] 23% | [2]; [7] 16% | [3]; [7] 33% | [4]; [7] 4% | [5]; [7] 8% | [6]; [7] 23%
active: [1]; [8] 99% | [1]; at 50.0 µM 96.7% | [2]; [8] 100% | [2]; at 50.0 µM 92.3% | [3]; [8] 99% | [3]; at 50.0 µM 97.5% | [4]; [8] 99% | [4]; at 50.0 µM 92.7% | [5]; [8] 99% | [5]; at 50.0 µM 90.5% | [6]; [8] 99% | [6]; at 50.0 µM 95.3%

CC(C)c1cccc2sc(NC(=O)C(=O)C(C#N)c3cccc4ccccc34)nc12 (centres undefined)
inactive: [1]; [7] 0% | [1]; [8] 14% | [1]; at 50.0 µM 19.2% | [2]; [7] 3% | [2]; [8] 15% | [2]; at 50.0 µM -9.55% | [3]; [7] 2% | [3]; [8] 10% | [3]; at 50.0 µM 0.25% | [4]; [7] 3% | [4]; [8] 8% | [4]; at 50.0 µM 13.2% | [5]; [7] 3% | [5]; [8] 5% | [5]; at 50.0 µM 5.05% | [6]; [7] 3% | [6]; [8] 9% | [6]; at 50.0 µM 12.2%

O=C1C=C(c2ccccc2)O/C1=C\C(=O)c1ccc(Cl)cc1
active: [1]; at 50.0 µM 89.3% | [2]; at 50.0 µM 90.9% | [3]; at 50.0 µM 86.4% | [4]; at 50.0 µM 87.5% | [5]; at 50.0 µM 88% | [6]; at 50.0 µM 84.5%
inactive: [1]; [7] 48% | [1]; [8] 48% | [2]; [7] 43% | [2]; [8] 43% | [3]; [7] 54% | [3]; [8] 54% | [4]; [7] 14% | [4]; [8] 14% | [5]; [7] 22% | [5]; [8] 22% | [6]; [7] 44% | [6]; [8] 44%

CC(=O)OC[C@@H](OC(C)=O)[C@H](OC(C)=O)c1cnn(-c2ccccc2)n1
inactive: [1]; [7] -3% | [1]; [8] -11% | [1]; at 50.0 µM -0.85% | [2]; [7] -1% | [2]; [8] -6% | [2]; at 50.0 µM 3.15% | [3]; [7] -4% | [3]; [8] 14% | [3]; at 50.0 µM 3.25% | [4]; [7] -1% | [4]; [8] -2% | [4]; at 50.0 µM -5.7% | [5]; [7] 13% | [5]; [8] 29% | [6]; [7] 3% | [6]; [8] -3% | [6]; at 50.0 µM 12.8%
active: [5]; at 50.0 µM 71.8%

COC1OC2COC(c3ccccc3)OC2C(NC(=S)SCc2ccccc2)C1O (centres undefined)
inactive: [1]; [7] -3% | [2]; [7] 0% | [3]; [7] -1% | [4]; [7] 3% | [5]; [7] 0% | [6]; [7] 7%
active: [1]; [8] 98% | [1]; at 50.0 µM 99.4% | [2]; [8] 98% | [2]; at 50.0 µM 99.3% | [3]; [8] 98% | [3]; at 50.0 µM 99.5% | [4]; [8] 98% | [4]; at 50.0 µM 99.5% | [5]; [8] 99% | [5]; at 50.0 µM 99.2% | [6]; [8] 98% | [6]; at 50.0 µM 99%

CC[N+]1(C)CCC(O)(c2ccc(Cl)c(Cl)c2)C(C(=O)c2ccc(Cl)c(Cl)c2)C1 (centres undefined)
active: [1]; [8] 99% | [1]; at 50.0 µM 99.4% | [2]; [8] 100% | [2]; at 50.0 µM 99.6% | [3]; [8] 99% | [3]; at 50.0 µM 99% | [4]; [8] 99% | [4]; at 50.0 µM 99.5% | [5]; [8] 100% | [5]; at 50.0 µM 98.8% | [6]; [8] 100% | [6]; at 50.0 µM 99.6%
inactive: [1]; [7] 15% | [2]; [7] 4% | [3]; [7] 11% | [4]; [7] 6% | [5]; [7] 13% | [6]; [7] 7%

[N-]=[N+]=NC1=C(C(=O)c2ccccc2)C(=O)c2cccc3cccc1c23
active: [6]; at 50.0 µM 70%
inactive: [1]; [7] 13% | [1]; [8] 18% | [1]; at 50.0 µM 32.7% | [2]; [7] 6% | [2]; [8] 27% | [2]; at 50.0 µM 20.4% | [3]; [7] 18% | [3]; [8] 30% | [3]; at 50.0 µM 37% | [4]; [7] 6% | [4]; [8] 17% | [4]; at 50.0 µM 35.2% | [5]; [7] 8% | [5]; [8] 40% | [5]; at 50.0 µM 25.4% | [6]; [7] 4% | [6]; [8] 29%

O=C1/C(=C\c2ccc(Cl)cc2Cl)Sc2scc(-c3ccc(O)c(O)c3)[n+]21
inactive: [1]; [7] 18% | [1]; [8] 55% | [2]; [7] 6% | [2]; [8] 67% | [3]; [7] 15% | [4]; [7] 1% | [4]; at 50.0 µM 46.5% | [5]; [7] -10% | [6]; [7] 28% | [6]; [8] 68%
active: [1]; at 50.0 µM 86.2% | [2]; at 50.0 µM 76.9% | [3]; [8] 71% | [3]; at 50.0 µM 97.8% | [4]; [8] 71% | [5]; [8] 81% | [5]; at 50.0 µM 85.7% | [6]; at 50.0 µM 91.8%

COC1C(N)C(OC2C(Oc3cccc4c(O)c5c(=O)oc6ccc(C)c7c(=O)oc(c34)c5c67)OC(C)C(O)C2(C)O)OC(C)C1O (centres undefined)
inactive: [1]; [7] 12% | [1]; [8] 48% | [1]; at 50.0 µM 26.8% | [2]; [7] -6% | [2]; [8] 8% | [2]; at 50.0 µM 20.3% | [3]; [7] 29% | [3]; [8] 32% | [3]; at 50.0 µM 23.1% | [4]; [7] 8% | [4]; [8] 36% | [4]; at 50.0 µM 32% | [5]; [7] 19% | [5]; [8] 30% | [5]; at 50.0 µM 19.4% | [6]; [7] 11% | [6]; [8] 15% | [6]; at 50.0 µM 60.4%

O=C(O)c1c(-c2ccccc2)cc(-c2ccccc2)cc1-c1ccccc1
active: [1]; [7] 93% | [1]; [8] 98% | [1]; at 50.0 µM 99.1% | [2]; [7] 90% | [2]; [8] 98% | [2]; at 50.0 µM 99.2% | [3]; [7] 93% | [3]; [8] 99% | [3]; at 50.0 µM 99.3% | [4]; [7] 90% | [4]; [8] 98% | [4]; at 50.0 µM 97.8% | [5]; [7] 88% | [5]; [8] 95% | [5]; at 50.0 µM 98.2% | [6]; [7] 92% | [6]; [8] 98% | [6]; at 50.0 µM 98.9%

O/N=C1/CC2CCCc3ccc4cccc1c4c32 (centres undefined)
inactive: [1]; [7] -18% | [1]; [8] -10% | [1]; at 50.0 µM 60.2% | [2]; [7] -18% | [2]; [8] -3% | [2]; at 50.0 µM 22.4% | [3]; [7] -18% | [3]; [8] 15% | [3]; at 50.0 µM 22.9% | [4]; [7] -24% | [4]; [8] -20% | [4]; at 50.0 µM 12.2% | [5]; [7] -12% | [5]; [8] 25% | [6]; [7] -26% | [6]; [8] 3% | [6]; at 50.0 µM -4%
active: [5]; at 50.0 µM 81.8%

CCCCCCN(S(=O)(=O)c1ccc([N+](=O)[O-])cc1)S(=O)(=O)c1ccc([N+](=O)[O-])cc1
active: [2]; at 50.0 µM 73.7% | [3]; at 50.0 µM 71.3% | [6]; at 50.0 µM 73.8%
inactive: [1]; [7] 23% | [1]; [8] 48% | [1]; at 50.0 µM 66.8% | [2]; [7] -105% | [2]; [8] 51% | [3]; [7] 8% | [3]; [8] 48% | [4]; [7] 8% | [4]; [8] 55% | [4]; at 50.0 µM 68.7% | [5]; [7] 32% | [5]; [8] 50% | [5]; at 50.0 µM 56.9% | [6]; [7] 18% | [6]; [8] 48%
